High-throughput results (PubChem)
Only some compounds are listed: those with a hit (about 0.38% of all), similar ones and a draw of the others.
HRas wt GTP bind = modulators of GTP binding to HRas wildtype, primary screen, biochemical, bead-based flow cytometry, multiplex; AID 759, 2007; GTPase HRas (Homo sapiens), P01112; GST-Ras wt beads, Bodipy-FL-GTP binding; actives lie on both sides; 0.14% of 190,000 active; GTP binding activity, % at 10 µM;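 active means GTP binding activity at least 20% away from the 100% baseline, either lowered as inhibitor or raised as activator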;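 further: 0% = unlabeled GTP competition control and 100% = no-compound control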
Target sequence (P01112 whole entry, looked up): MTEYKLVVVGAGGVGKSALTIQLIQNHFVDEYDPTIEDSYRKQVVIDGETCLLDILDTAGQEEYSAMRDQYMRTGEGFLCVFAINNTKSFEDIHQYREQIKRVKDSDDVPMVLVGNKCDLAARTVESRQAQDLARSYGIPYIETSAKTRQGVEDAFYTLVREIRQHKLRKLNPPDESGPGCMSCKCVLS
Rab7 wt modul = modulators of GTP binding to Rab7, primary screen, biochemical, wildtype, multiplex bead flow cytometry; Rab7 GTPase wild type (dog), Bodipy-FL-GTP binding; GST-Rab7 beads, fluorescent GTP binding; actives lie on both sides; untreated = 100%, excess cold GTP = 0%; GTP binding activity (percent of control), % at 10 µM; 0.055% of 190,000 active;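 active means fluorescent GTP binding to Rab7 beads changed by at least 20 points from the 100% baseline, either direction, mostly lower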;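 further: median green fluorescence of bound Bodipy-FL-GTP per Rab7 bead population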
Rab2 wt GTP = modulators of GTP binding to Rab2A wildtype, primary screen, biochemical, dog, bead-based flow cytometry, multiplex. GST-Rab2 wt beads, Bodipy-GTP binding. GTP binding activity, % at 10 µM. 0.19% of 190,000 active;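 active means GTP binding activity at least 20 points away from 100%, either lowered or raised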;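 further: 0% = beads with excess unlabeled GTP and 100% = no-compound control corrected for plate trend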
Cdc42 wt = modulators of GTP binding to wildtype Cdc42, primary screen, biochemical, multiplex bead flow cytometry, Bodipy-GTP. percent activity (GTP binding), % at 10 µM. 0.2% of 190,000 active. GST-Cdc42 beads; actives lie on both sides;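 active means percent activity GTP binding at least 20 points away from the 100% baseline, either down as inhibitor or up as activator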;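 further: median bead fluorescence of bound Bodipy-FL-GTP at 100 nM; 0% = excess unlabeled GTP control and 100% = no compound control; below 100% means less GTP binding so inhibitor and above means activator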
Target sequence (P60953 whole entry, looked up): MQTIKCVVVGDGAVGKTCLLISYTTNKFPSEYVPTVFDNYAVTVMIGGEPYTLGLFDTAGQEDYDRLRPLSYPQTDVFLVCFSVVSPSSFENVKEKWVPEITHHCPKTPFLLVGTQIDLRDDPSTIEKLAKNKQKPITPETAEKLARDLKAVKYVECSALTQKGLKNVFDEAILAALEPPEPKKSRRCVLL
Rac1 mut GTP = GTP binding modulators of activated mutant Rac1, primary screen, biochemical, bead-based flow cytometry, multiplex, fluorescent GTP. GST-Rac1 activated beads; actives lie on both sides; 100% means binding = to untreated wells. 0.11% of 190,000 active. percent activity (GTP binding), % at 10 µM. AID 764, 2007. Ras-related C3 botulinum toxin substrate 1 (Homo sapiens), P63000;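 active means GTP binding at least 20 percentage points away from the 100% baseline, in either direction, so actives lie on both sides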
Rac1 wt GTP bind = wildtype Rac1 GTP binding modulators, primary screen, biochemical, GST-Rac1 beads, flow cytometry, multiplex | fluorescent GTP binding; actives lie on both sides; 0 = cold GTP competed, 100 = untreated | GTP binding activity (% of control), % at 10 µM | 0.27% of 190,000 active | AID 757, 2007;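 active means GTP binding activity at least 20 points away from the 100% control level, either lower or higher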
An asterisk follows results filed as active; [ ] = remark or other dose.

SMILES | HRas wt GTP bind | Rab7 wt modul | Rab2 wt GTP | Cdc42 wt | Rac1 mut GTP | Rac1 wt GTP bind
O=C(Nc1cccc(Cl)c1)N1CCN(c2ncccn2)CC1 | 109.0 | 108.0 | 111.0 | 114.0 | 104.0 | 125.0*[activator]
Cc1nn(-c2ccc(F)cc2)c(Cl)c1/C=C/C(=O)N1CCNC(=O)C1 | 102.0 | 98.0 | 99.0 | 103.0 | 98.0 | 106.0
N#C/C(=C(/O)COc1ccc(Br)cc1)c1nnc2n1CCCCC2 | 81.0 | 80.0 | 77.0* | 76.0* | 75.0* | 78.0*
Cc1cc([N+](=O)[O-])nn1Cc1ccc(C(=O)N/N=C/c2ccc(O)cc2O)cc1 | 92.0 | 92.0 | 91.0 | 97.0 | 95.0 | 90.0
CCCOc1ccc(C(CC(=O)O)NC(=O)c2sc3ccccc3c2Cl)cc1 (stereo not drawn) | 77.0* | 93.0 | 75.0* | 72.0* | 69.0* | 76.0*
OCCC1CN(Cc2ccccc2O)CCN1CCc1ccccc1 (stereo not drawn) | 18.0* | 10.0* | 16.0* | 16.0* | 13.0* | 12.0*
Cc1ccc2sc(N(CCCN(C)C)C(=O)c3ccc(Br)s3)nc2c1C | 97.0 | 93.0 | 97.0 | 100.0 | 97.0 | 99.0
CC(C)Cc1nc2oc3c(Cl)ncnc3c2c2c1CCC2 | 101.0 | 97.0 | 99.0 | 100.0 | 99.0 | 101.0
CCCCn1c(SCC(=O)c2ccccc2)nc2c1c(=O)[nH]c(=O)n2C | 41.0* | 21.0* | 36.0* | 38.0* | 36.0* | 33.0*
Cc1occc1-c1nnc(SCC(=O)N(C)C)o1 | 97.0 | 101.0 | 98.0 | 96.0 | 96.0 | 100.0
CCOc1ccc2ccccc2c1/C=N/n1cncn1 | 100.0 | 98.0 | 102.0 | 115.0 | 104.0 | 130.0*[activator]
CCCCNS(=O)(=O)c1ccc(NC(=O)Cc2ccc(OC)cc2)cc1 | 96.0 | 93.0 | 95.0 | 94.0 | 95.0 | 98.0
NC(=S)N=Nc1c(O)[nH]c2c(Br)cc(Br)cc12 | 75.0* | 93.0 | 74.0* | 75.0* | 84.0 | 71.0*
CSc1nc(Cc2ccccc2)cc(=O)[nH]1 | 116.0 | 111.0 | 120.0*[activator] | 120.0*[activator] | 122.0*[activator] | 127.0*[activator]
CC(=O)Nc1ccc(Nc2nc(C)c([N+](=O)[O-])c(Nc3ccccc3)n2)cc1 | 99.0 | 99.0 | 99.0 | 99.0 | 101.0 | 105.0
CCN(CC)c1nc(=S)nc(NC(C)(C)C)[nH]1 | 99.0 | 98.0 | 97.0 | 102.0 | 99.0 | 102.0
Nc1nonc1-c1nc2ccccc2n1CC(=O)N/N=C/c1ccc(-c2ccccc2C(=O)O)o1 | 84.0 | 86.0 | 82.0 | 85.0 | 86.0 | 77.0*
Cc1cc2nc3c(=O)n(C4CCCCC4)c(=O)[nH]c3nc2cc1N | 76.0* | 93.0 | 73.0* | 79.0* | 87.0 | 74.0*
N#C/C(=C\c1ccc(-c2ccc(C(=O)O)cc2)o1)c1nc2ccccc2[nH]1 | 80.0 | 87.0 | 77.0* | 78.0* | 80.0 | 71.0*
Cn1cc(C=C2C(=O)CC(C)(C)CC2=O)c2ccccc21 | 38.0* | 20.0* | 32.0* | 31.0* | 34.0* | 33.0*
COc1ccccc1N1C(=O)c2cccc3c(C(=O)O)ccc(c23)C1=O | 103.0 | 103.0 | 103.0 | 106.0 | 98.0 | 114.0
O=C(O)CC/C(=C\c1ccccc1[N+](=O)[O-])c1nc2ccccc2s1 | 80.0 | 90.0 | 76.0* | 73.0* | 74.0* | 81.0
COc1ccccc1-c1c(C)[nH]n2c(=O)c(Cc3ccccc3)c(C)nc12 | 95.0 | 94.0 | 96.0 | 100.0 | 95.0 | 98.0
CCOC(=O)c1ccc(NC(=O)c2ccccc2[N+](=O)[O-])cc1 | 100.0 | 101.0 | 94.0 | 102.0 | 100.0 | 106.0
Cc1nc(Nc2ccc(C(=O)O)cc2)nc(Nc2ccc(C(=O)O)cc2)c1[N+](=O)[O-] | 60.0* | 84.0 | 55.0* | 55.0* | 77.0* | 62.0*
SMILES | HRas wt GTP bind | Rab7 wt modul | Rab2 wt GTP | Cdc42 wt | Rac1 mut GTP | Rac1 wt GTP bind
O=C(NCc1ccccc1Cl)C1CCC(CNc2nc(=S)[nH]c3ccccc23)CC1 (stereo not drawn) | 86.0 | 88.0 | 88.0 | 90.0 | 92.0 | 78.0*
COc1ccc2nc(C)cc(SCC(=O)N/N=C/c3ccc(O)c(O)c3)c2c1 | 72.0* | 91.0 | 68.0* | 69.0* | 82.0 | 79.0*
COc1ccc(-c2c(C#N)c(N)nc3c2CCc2ccccc2-3)cc1OC | 100.0 | 97.0 | 98.0 | 98.0 | 95.0 | 105.0
Cc1ccc(S(=O)(=O)c2cc3c(=O)n4ccccc4nc3n(Cc3ccco3)c2=N)cc1C | 107.0 | 103.0 | 103.0 | 108.0 | 103.0 | 109.0
COc1cc(/C=N/NC(=O)CN(Cc2ccccc2)S(=O)(=O)c2ccc3c(c2)OCCO3)ccc1O | 81.0 | 90.0 | 78.0* | 89.0 | 88.0 | 78.0*
CC(C)c1nc2oc3c(=O)[nH]cnc3c2c2c1CCC2 | 74.0* | 81.0 | 73.0* | 70.0* | 82.0 | 79.0*
COc1ccccc1NC(=S)N1CC(C)OC(C)C1 (stereo not drawn) | 93.0 | 96.0 | 95.0 | 91.0 | 91.0 | 91.0
O=C(OC1CCCCC1)c1ccc(NC(=O)C2CCCCC2)cc1 | 97.0 | 95.0 | 99.0 | 79.0* | 99.0 | 99.0
Cc1ccc2sc(NNC(=O)c3cc(=O)c4ccccc4o3)nc2c1C | 85.0 | 100.0 | 85.0 | 81.0 | 77.0* | 83.0
COc1cccc(/C=N/N=C(\N)c2nonc2N)c1O | 81.0 | 94.0 | 82.0 | 81.0 | 92.0 | 84.0
Cc1cc2ccccn2c1C(=O)c1cc([N+](=O)[O-])cc([N+](=O)[O-])c1 | 45.0* | 24.0* | 42.0* | 42.0* | 37.0* | 32.0*
Cn1nc([N+](=O)[O-])c(C(C#N)c2ccccn2)c(Cl)c1=O (stereo not drawn) | 82.0 | 93.0 | 80.0 | 79.0* | 61.0* | 84.0
Cc1ccc(/C=C/C(=O)c2ccccc(=O)c2O)cc1C | 84.0 | 87.0 | 81.0 | 78.0* | 74.0* | 82.0
N#Cc1ccc(CSc2nnc3[nH]c(=O)cc(N)n23)cc1 | 99.0 | 105.0 | 100.0 | 96.0 | 98.0 | 98.0
COC(=O)c1sccc1NC(=S)N1C(C)CCCC1C (stereo not drawn) | 92.0 | 96.0 | 95.0 | 96.0 | 93.0 | 93.0
